7 sequences from PMC7862700, “An all-to-all approach to the identification of sequence-specific readers for epigenetic DNA modifications on cytosine” can be followed below.

Holding throughout (experiment): DAPPL (digital affinity profiling via proximity ligation, sequencing); 10 mM Tris-HCl pH 7.5, 50 mM NaCl, 1 mM DTT, 4% glycerol, room temperature, 30 min; GST-TFs on glutathione beads, 16-mer random dsDNA library, 0.1% formaldehyde crosslink after washing; high values mean tight binding
What all share (conditions): protein: recombinant; tags: N-terminal GST; dsDNA, one strand shown

In one test the target is T1, ERF (Homo sapiens, UniProt P50548 1-548).
T1 sequence: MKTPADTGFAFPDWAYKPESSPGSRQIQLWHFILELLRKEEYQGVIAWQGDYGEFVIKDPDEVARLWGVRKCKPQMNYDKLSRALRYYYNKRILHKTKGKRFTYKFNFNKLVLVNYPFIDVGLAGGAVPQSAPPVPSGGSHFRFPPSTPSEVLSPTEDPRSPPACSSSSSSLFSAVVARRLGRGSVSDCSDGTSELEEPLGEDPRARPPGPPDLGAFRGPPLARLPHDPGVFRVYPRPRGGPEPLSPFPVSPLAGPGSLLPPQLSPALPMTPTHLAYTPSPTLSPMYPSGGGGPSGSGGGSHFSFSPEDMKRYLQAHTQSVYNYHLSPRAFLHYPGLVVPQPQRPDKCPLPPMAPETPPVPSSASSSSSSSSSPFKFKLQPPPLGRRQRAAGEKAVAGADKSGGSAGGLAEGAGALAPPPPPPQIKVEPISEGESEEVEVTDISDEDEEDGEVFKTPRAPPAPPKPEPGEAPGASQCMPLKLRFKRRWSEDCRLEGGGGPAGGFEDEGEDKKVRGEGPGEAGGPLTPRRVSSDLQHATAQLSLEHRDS
Summed up:
(§1)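 Binding signal is each hexamer's read frequency for a factor divided by its frequency in the tag-only sample. The factors were GST-fused human transcription factors from yeast, captured on glutathione beads, DNA-barcoded and pooled with that sample. Pools were incubated with 200 nmole of a random double-stranded 16-mer DNA library in Tris/NaCl/DTT/glycerol buffer at room temperature for 30 min, then washed, crosslinked with 0.1% formaldehyde, proximity-ligated with BsaI/T4 ligase (1 h, 37 °C), PCR-amplified and sequenced on an Illumina NextSeq500.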

For a further test, the target named is T2, ETV3L (Homo sapiens, UniProt Q6ZN32 1-361).
T2 sequence: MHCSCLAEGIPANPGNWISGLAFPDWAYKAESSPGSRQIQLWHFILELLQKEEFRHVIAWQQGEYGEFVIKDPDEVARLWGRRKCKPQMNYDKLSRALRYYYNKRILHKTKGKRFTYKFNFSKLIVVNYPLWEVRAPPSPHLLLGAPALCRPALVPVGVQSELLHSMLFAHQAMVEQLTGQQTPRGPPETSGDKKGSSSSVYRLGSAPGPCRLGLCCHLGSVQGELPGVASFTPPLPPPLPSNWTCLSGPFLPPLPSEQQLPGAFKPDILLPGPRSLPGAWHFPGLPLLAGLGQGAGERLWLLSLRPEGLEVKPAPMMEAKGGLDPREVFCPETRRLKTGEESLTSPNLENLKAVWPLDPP
The essentials: as §1

For the next test, the target named is T3, ETS2 (Homo sapiens, UniProt P15036 1-469).
T3 sequence: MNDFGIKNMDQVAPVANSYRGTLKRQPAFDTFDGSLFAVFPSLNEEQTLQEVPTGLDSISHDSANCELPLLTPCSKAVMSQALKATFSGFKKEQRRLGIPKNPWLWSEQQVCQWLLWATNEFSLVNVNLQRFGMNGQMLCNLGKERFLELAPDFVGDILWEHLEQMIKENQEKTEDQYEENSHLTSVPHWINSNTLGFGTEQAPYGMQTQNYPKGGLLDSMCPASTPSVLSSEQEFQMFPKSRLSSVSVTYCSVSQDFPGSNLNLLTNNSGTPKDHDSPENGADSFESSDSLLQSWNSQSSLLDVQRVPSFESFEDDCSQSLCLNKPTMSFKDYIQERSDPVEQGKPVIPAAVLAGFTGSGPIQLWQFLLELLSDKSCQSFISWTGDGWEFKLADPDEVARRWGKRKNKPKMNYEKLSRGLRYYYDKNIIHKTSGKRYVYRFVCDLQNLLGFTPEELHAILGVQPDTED
Summed up: as §1

The target in a further test is T4, SPDEF (Homo sapiens, UniProt O95238 1-335).
T4 sequence: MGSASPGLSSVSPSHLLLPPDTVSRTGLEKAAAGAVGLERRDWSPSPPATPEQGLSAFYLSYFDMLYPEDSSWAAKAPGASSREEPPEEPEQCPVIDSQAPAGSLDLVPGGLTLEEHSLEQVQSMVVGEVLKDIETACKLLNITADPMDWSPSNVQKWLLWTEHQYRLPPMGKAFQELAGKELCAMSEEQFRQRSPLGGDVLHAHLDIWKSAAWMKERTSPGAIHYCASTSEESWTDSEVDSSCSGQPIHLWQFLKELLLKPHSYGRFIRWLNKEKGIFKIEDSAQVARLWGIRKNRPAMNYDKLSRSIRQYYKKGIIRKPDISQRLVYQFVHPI
Summed up:
as §1

In the next test the target is T5, ETV7 (Homo sapiens, UniProt Q9Y603 1-341).
T5 sequence: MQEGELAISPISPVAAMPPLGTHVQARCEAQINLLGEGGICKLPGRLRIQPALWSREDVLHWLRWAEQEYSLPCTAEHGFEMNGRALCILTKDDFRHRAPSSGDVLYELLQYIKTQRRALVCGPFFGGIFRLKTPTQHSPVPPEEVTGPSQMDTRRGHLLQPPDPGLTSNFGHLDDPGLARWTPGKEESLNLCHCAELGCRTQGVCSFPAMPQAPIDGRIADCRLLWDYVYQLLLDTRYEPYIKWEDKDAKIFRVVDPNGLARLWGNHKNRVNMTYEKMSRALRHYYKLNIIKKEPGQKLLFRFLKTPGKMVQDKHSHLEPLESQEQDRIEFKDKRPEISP
The essentials:
as §1

Another test concerns the target T6, ELF5 (Homo sapiens, UniProt Q9UKW6-2 1-255).
T6 sequence: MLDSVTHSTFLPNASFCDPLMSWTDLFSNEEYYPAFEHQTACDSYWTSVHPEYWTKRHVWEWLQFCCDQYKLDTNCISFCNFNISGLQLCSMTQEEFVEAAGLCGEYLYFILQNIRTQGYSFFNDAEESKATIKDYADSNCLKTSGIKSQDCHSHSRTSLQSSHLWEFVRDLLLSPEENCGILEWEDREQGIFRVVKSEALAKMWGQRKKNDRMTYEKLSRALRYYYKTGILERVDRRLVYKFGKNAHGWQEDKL
Summed up: as §1

Another test deals with T7, ETV3 (Homo sapiens, UniProt P41162-2 1-143).
T7 sequence: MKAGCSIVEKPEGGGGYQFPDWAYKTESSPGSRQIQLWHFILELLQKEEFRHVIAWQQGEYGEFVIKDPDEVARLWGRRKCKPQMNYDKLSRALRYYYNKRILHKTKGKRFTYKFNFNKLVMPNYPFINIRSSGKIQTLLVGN
Summed up:
as §1

Another test addresses ETV6 (Homo sapiens, UniProt P41212 1-452). Summed up: as §1

ETV6, sequence (P41212 whole entry): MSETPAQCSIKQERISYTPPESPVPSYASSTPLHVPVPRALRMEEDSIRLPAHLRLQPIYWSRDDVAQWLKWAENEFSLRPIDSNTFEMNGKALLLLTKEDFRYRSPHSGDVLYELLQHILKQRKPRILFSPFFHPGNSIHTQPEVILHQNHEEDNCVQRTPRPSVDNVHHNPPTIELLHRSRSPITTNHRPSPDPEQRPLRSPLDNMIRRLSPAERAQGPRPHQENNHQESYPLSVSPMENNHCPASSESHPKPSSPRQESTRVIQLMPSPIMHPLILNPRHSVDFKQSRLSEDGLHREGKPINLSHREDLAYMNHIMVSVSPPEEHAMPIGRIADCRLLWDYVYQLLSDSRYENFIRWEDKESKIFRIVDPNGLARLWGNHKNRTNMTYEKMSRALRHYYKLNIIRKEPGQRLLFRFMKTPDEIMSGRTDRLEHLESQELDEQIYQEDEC

TACTCT: the binding signal with ERF was 1.46 fold enrichment (6-mer frequency, TF over GST control); with ETV3L, 1.37 fold enrichment (6-mer frequency, TF over GST control); with ETS2, 1.3 fold enrichment (6-mer frequency, TF over GST control); with SPDEF it was 1.39 fold enrichment (6-mer frequency, TF over GST control); in the test with ETV7 it was 1.33 fold enrichment (6-mer frequency, TF over GST control); with ELF5 it was 1.38 fold enrichment (6-mer frequency, TF over GST control). Also, the binding signal with ETV3 is 1.39 fold enrichment (6-mer frequency, TF over GST control); in the test with ETV6 it was 1.39 fold enrichment (6-mer frequency, TF over GST control).
For the sequence AGCTAC, the binding signal with ERF is 1.25 fold enrichment (6-mer frequency, TF over GST control); in the test with ETV3L, 1.14 fold enrichment (6-mer frequency, TF over GST control); with ETS2, 1.09 fold enrichment (6-mer frequency, TF over GST control); with SPDEF it was 1.02 fold enrichment (6-mer frequency, TF over GST control); with ETV7 it was 1.31 fold enrichment (6-mer frequency, TF over GST control); with ELF5, 1.18 fold enrichment (6-mer frequency, TF over GST control). Further, the binding signal was 1.17 fold enrichment (6-mer frequency, TF over GST control) with ETV3 and 1.22 fold enrichment (6-mer frequency, TF over GST control) with ETV6.
Consider TGGCTC, for which the binding signal was 1.31 fold enrichment (6-mer frequency, TF over GST control) with ERF; 1.5 fold enrichment (6-mer frequency, TF over GST control) with ETV3L; 1.23 fold enrichment (6-mer frequency, TF over GST control) in the test with ETS2; 1.32 fold enrichment (6-mer frequency, TF over GST control) in the test with SPDEF; 1.22 fold enrichment (6-mer frequency, TF over GST control) with ETV7; 1.21 fold enrichment (6-mer frequency, TF over GST control) with ELF5. For the same sequence, the binding signal in the test with ETV3 is 1.44 fold enrichment (6-mer frequency, TF over GST control); in the test with ETV6, 1.36 fold enrichment (6-mer frequency, TF over GST control).
As for ACTTCT, the binding signal was 1.35 fold enrichment (6-mer frequency, TF over GST control) with ERF; 1.65 fold enrichment (6-mer frequency, TF over GST control) with ETV3L; 1.4 fold enrichment (6-mer frequency, TF over GST control) with ETS2; 1.21 fold enrichment (6-mer frequency, TF over GST control) in the test with SPDEF; 1.5 fold enrichment (6-mer frequency, TF over GST control) with ETV7; 1.58 fold enrichment (6-mer frequency, TF over GST control) with ELF5. Moreover, the binding signal is 1.36 fold enrichment (6-mer frequency, TF over GST control) in the test with ETV3 and 1.58 fold enrichment (6-mer frequency, TF over GST control) with ETV6.
As for CTTCAA, the binding signal with ERF is 1.41 fold enrichment (6-mer frequency, TF over GST control); in the test with ETV3L, 1.3 fold enrichment (6-mer frequency, TF over GST control); in the test with ETS2, 1.25 fold enrichment (6-mer frequency, TF over GST control); with SPDEF it was 1.34 fold enrichment (6-mer frequency, TF over GST control); with ETV7, 1.27 fold enrichment (6-mer frequency, TF over GST control); with ELF5 it was 1.32 fold enrichment (6-mer frequency, TF over GST control). The binding signal was 1.29 fold enrichment (6-mer frequency, TF over GST control) with ETV3 and 1.39 fold enrichment (6-mer frequency, TF over GST control) with ETV6.
For TCTGCA, the binding signal is 1.29 fold enrichment (6-mer frequency, TF over GST control) with ERF; 1.42 fold enrichment (6-mer frequency, TF over GST control) in the test with ETV3L; 1.34 fold enrichment (6-mer frequency, TF over GST control) with ETS2; 1.32 fold enrichment (6-mer frequency, TF over GST control) with SPDEF; 1.28 fold enrichment (6-mer frequency, TF over GST control) in the test with ETV7; 1.29 fold enrichment (6-mer frequency, TF over GST control) in the test with ELF5. Also, the binding signal in the test with ETV3 is 1.2 fold enrichment (6-mer frequency, TF over GST control); in the test with ETV6 it was 1.23 fold enrichment (6-mer frequency, TF over GST control).
Regarding TCCTTC, the binding signal with ERF was 1.95 fold enrichment (6-mer frequency, TF over GST control); with ETV3L, 1.9 fold enrichment (6-mer frequency, TF over GST control); with ETS2 it was 2.09 fold enrichment (6-mer frequency, TF over GST control); with SPDEF, 2.21 fold enrichment (6-mer frequency, TF over GST control); with ETV7, 1.92 fold enrichment (6-mer frequency, TF over GST control); with ELF5, 3.06 fold enrichment (6-mer frequency, TF over GST control). In addition, the binding signal with ETV3 was 2.21 fold enrichment (6-mer frequency, TF over GST control); with ETV6, 2.31 fold enrichment (6-mer frequency, TF over GST control).
